Some targets named below: KRT75; KRT33B; KRT2; KRI1; KRT86; KRT85; KRT79.
Common to all, as to assay: pooled miR-30 sensor sort-seq; sequence = guide strand
Holding throughout (conditions): shRNA

In the OligoGym collection one finds sensor-assay potency score (higher = more potent) data, which are given here for 60 sequences.
Also: reference of the scale not given here.

Regarding TCAACCTGCACTCCTCGCCTTC, the sensor-assay potency score (higher = more potent) in the assay with KRT75 is -1.25.

Sequence TAGGACTGCAGCTGCTCCGAGC showed a sensor-assay potency score (higher = more potent) with KRT33B of -1.39.

Take TTTTCCAGAGAGTATCGCAGGT: in the assay with KRT33B, the sensor-assay potency score (higher = more potent) was determined as 0.0207.

As to TTCACATTCTGGATCTCTGGGT, in the assay with KRT2, the sensor-assay potency score (higher = more potent) came out at 0.038.

With TTTGATGAAATGGTGCTGCTTG, the sensor-assay potency score (higher = more potent) in the assay with KRT2 turned out to be 0.566.

In the assay with KRT33B, TTCTGAAGTCATCTGCAGCCAG returned a sensor-assay potency score (higher = more potent) of -0.402.

Regarding TCCGTCTGGTACTTGGTTCTGA, in the assay with KRT33B, the sensor-assay potency score (higher = more potent) was -0.6.

With TTGATCTCCGGCTTCCACCAGA, the sensor-assay potency score (higher = more potent) with KRT2 was -0.146.

With TCGATCTGCACCACCAGCCTGG, in the assay with KRT33B, the sensor-assay potency score (higher = more potent) is -0.584.

With TACACTGCTTCTTCACATGTGC, the sensor-assay potency score (higher = more potent) with KRT2 worked out at 0.0185.

In turn, TTCATCTTCGTACCTGACTTTG showed a sensor-assay potency score (higher = more potent) with KRT75 of -1.

TTCTGCAGTGAGCCCATCCAGA: the sensor-assay potency score (higher = more potent) in the assay with KRT2 was -1.13.

For the sequence TTGGTGTCAGTGACACTCTGAT, the sensor-assay potency score (higher = more potent) with KRT2 is -0.228.

In the assay with KRT33B, TTCTCAGACTTGCTGCACAGGA returned a sensor-assay potency score (higher = more potent) of -1.16.

In the assay with KRT75, TTAATTTCATCTTCGTACCTGA returned a sensor-assay potency score (higher = more potent) of 0.609.

Regarding TTTCAGAAACTCAATTTCCTGG, the sensor-assay potency score (higher = more potent) with KRT2 is -0.272.

ATTGTCGATCTGCACCACCAGC yielded a sensor-assay potency score (higher = more potent) with KRT33B of -1.36.

On to TGGTTCTGAAGTCATCTGCAGC, for which the sensor-assay potency score (higher = more potent) in the assay with KRT33B is -1.53.

On to TTCTTTAGGGAGCACCACCGGT, for which, in the assay with KRI1, the sensor-assay potency score (higher = more potent) was -1.34.

In the case of TTGGTTCTGAAGTCATCTGCAG, in the assay with KRT33B, the sensor-assay potency score (higher = more potent) is 0.243.

Take TACTTTCCGCAGCTTCTCCAGC: the sensor-assay potency score (higher = more potent) with KRI1 is -0.735.

In the case of TTGTCAGAGAGGCAGAACTGGC, in the assay with KRT33B, the sensor-assay potency score (higher = more potent) is -1.76.

In the assay with KRT2, TTTTGATCTGCTCACGCTCTTG yielded a sensor-assay potency score (higher = more potent) of -1.42.

Turning to TTGACTCCAAACCTGTTGCTGG, in the assay with KRT75, the sensor-assay potency score (higher = more potent) is -0.175.

Sequence TAGTAGTGCCCACCACCACGTT returned a sensor-assay potency score (higher = more potent) in the assay with KRT86 of -1.34.

The sequence TCCCTCTGTAGGAACATCCAGA registered a sensor-assay potency score (higher = more potent) with KRT85 of -1.53.

Consider TTGCCAGTCACAGAAATGCTGA, for which the sensor-assay potency score (higher = more potent) in the assay with KRT79 is -0.931.

Sequence TTATTGGAAACACAGAGTGAAA had a sensor-assay potency score (higher = more potent) in the assay with KRT86 of -1.53.

On to TCCAGCTCGGCCAACTTGCAGC, for which the sensor-assay potency score (higher = more potent) in the assay with KRT86 is -1.89.

Sequence TTGTGCTTTGACCTCGGCGATG registered a sensor-assay potency score (higher = more potent) with KRT75 of -1.35.

For the sequence TTGATCTCGGCAATGATGCAGT, the sensor-assay potency score (higher = more potent) with KRT86 was -0.0305.

With TTTATTGAAACACAGATCGAGA, the sensor-assay potency score (higher = more potent) in the assay with KRT85 is -0.788.

In the case of TTCTGGTAGAACTGCCACTTGG, in the assay with KRT85, the sensor-assay potency score (higher = more potent) was -1.54.

In turn, TTAGTTTTTCAGAAGCTCTTGA showed a sensor-assay potency score (higher = more potent) in the assay with KRT86 of 0.521.

TTGCTGTTGCTGGGGACGCTAC had a sensor-assay potency score (higher = more potent) in the assay with KRT86 of -1.52.

In the assay with KRT79, TTCATCCTCGTACTTGTTCTTG displayed a sensor-assay potency score (higher = more potent) of -0.726.

As to TTAACCTTCCCTCCCATCCTAC, the sensor-assay potency score (higher = more potent) with KRT79 was -1.2.

TCGTACTGTGCCTTGATCTCGG gave a sensor-assay potency score (higher = more potent) with KRT86 of 0.0587.

TCGCTCTCCAGAAGCTTGCGGT came in with a sensor-assay potency score (higher = more potent) with KRT79 of -0.966.

TTGCCATGCAGATCCATCCGGC: the sensor-assay potency score (higher = more potent) with KRT79 was -0.416.

For TTAATAGACACATTCCAGGGAG, the sensor-assay potency score (higher = more potent) with KRT75 came to 0.363.

ATCTTGACTATGACCGAGGTGT had a sensor-assay potency score (higher = more potent) with KRT85 of -0.378.

ATTTGTGCTGAATCCACCCTTG: in the assay with KRT79, the sensor-assay potency score (higher = more potent) was 0.32.

In the assay with KRT85, TTCACTGAATAGCAAGACCTGT showed a sensor-assay potency score (higher = more potent) of -0.614.

Take TTTGCCATGCAGATCCATCCGG: the sensor-assay potency score (higher = more potent) in the assay with KRT79 was -0.203.

In the case of TTGAGCACCACAAACTCGTTCT, in the assay with KRT79, the sensor-assay potency score (higher = more potent) turned out to be 0.422.

TTGAAACACAGATCGAGACAAC displayed a sensor-assay potency score (higher = more potent) in the assay with KRT85 of -0.784.

In turn, TTGCTCTCGCAGCAGCGCTGGT returned a sensor-assay potency score (higher = more potent) in the assay with KRT85 of -1.3.

Turning to TTCTCTGCAGCAGTGTGCTTGT, in the assay with KRT79, the sensor-assay potency score (higher = more potent) was -0.0157.

Regarding TTCACATGTGTAACAGACGGGT, in the assay with KRT75, the sensor-assay potency score (higher = more potent) is -0.549.

With TTCTTTAGAACGACAAACTCAT, in the assay with KRT85, the sensor-assay potency score (higher = more potent) was 0.238.

In the assay with KRT86, ACGGGTGACAATGTCATCGTAC showed a sensor-assay potency score (higher = more potent) of -0.601.

The sequence TTTATTGGAAACACAGAGTGAA displayed a sensor-assay potency score (higher = more potent) with KRT86 of 0.556.

In turn, TTGACCGTAGTGGTCTTCCGCA came in with a sensor-assay potency score (higher = more potent) with KRT79 of -0.477.

Consider TTTGTGGAGTATGTTTGCCGAG, for which the sensor-assay potency score (higher = more potent) with KRT79 is -0.673.

For TATTTTGGAGCTAAGTAGGAGT, the sensor-assay potency score (higher = more potent) with KRT85 is -0.047.

For ATAGGCAGCATCTACGTCCTTT, the sensor-assay potency score (higher = more potent) with KRT75 was -0.0293.

In turn, TGACAATGTCATCGTACTGTGC displayed a sensor-assay potency score (higher = more potent) in the assay with KRT86 of -0.56.

In turn, TTGATTTCATCCTCGTACTTGT returned a sensor-assay potency score (higher = more potent) with KRT79 of 0.185.

Consider TTGACTATGACCGAGGTGTCTG, for which the sensor-assay potency score (higher = more potent) with KRT85 is -0.0564.
